# Measured values from PubChem BioAssay (EPA / NIEHS).
# Records with an inconclusive call do not appear. The source made the active and inactive calls. Rule for the calls: active = hit-call score of the fitted dose curve at least 0.9, where 1 is the maximum; inconclusive = response in the unintended direction; inactive = score below 0.9.
# Columns and labels:
# [1] = biological target: Cellular tumor antigen p53 (Homo sapiens) (UniProt P04637); assay: TOX21_p53_BLA_p2_ratio: Tox21 HCT-116 p53 Agonism Beta-lactamase Assay, Ratio, Phase 2 (AID 2283592)
# How it was run: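 HCT116 p53-bla; 4000 cells/well; 5 h pre-incubation; cpd in DMSO, 217-fold dilution; 16 h 37C/5% CO2; CCF4-AM 2 h RT; Ex 405, Em 460/530 ratio; DMSO = baseline; positive fitting direction.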
# [2] = TOX21_p53_BLA_p3_viability: Viability Assessment in the Tox21 HCT-116 p53 Agonism Beta-lactamase Assay, Phase 3 (AID 2283593);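 note: cells exposed to compound for 16 h before reading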
# How it was run: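 HCT116 cells, 4000/well, dosed 5 h after plating by pin transfer (217-fold dilution from DMSO stock) and incubated 16 h at 37C, 5% CO2. Viability read as ATP luminescence with CellTiter-Glo after 30 min at room temperature.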
# [3] = biological target: Cellular tumor antigen p53 (Homo sapiens) (UniProt P04637); assay: TOX21_p53_BLA_p3_ratio: Tox21 HCT-116 p53 Agonism Beta-lactamase Assay, Ratio, Phase 3 (AID 2283596)
# How it was run: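 HCT116 p53-bla cells (4000/well) given compound in DMSO (217-fold dilution) after 5 h, incubated 16 h at 37C. CCF4-AM substrate 2 h at room temperature; 460/530 nm emission ratio, gain fitted against DMSO.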
# [4] = TOX21_p53_BLA_p4_viability: Viability Assessment in the Tox21 HCT-116 p53 Agonism Beta-lactamase Assay, Phase 4 (AID 2283597);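 note: hits lower the luminescence signal meaning cytotoxicity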
# How it was run: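 Cells plated, 5 h pre-incubation; DMSO compounds pinned (217-fold dilution); 16 h, 37C/5% CO2; CCF4-AM 2 h RT; CellTiter-Glo 30 min RT; luminescence read.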
# [5] = TOX21_p53_BLA_p5_viability: Viability Assessment in the Tox21 HCT-116 p53 Agonism Beta-lactamase Assay, Phase 5 (AID 2283600)
# How it was run: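 4000 cells/well; 5 h pre-incubation; DMSO compounds pin-transferred, 217-fold dilution; 16 h, 37C/5% CO2; CCF4-AM 2 h RT; CellTiter-Glo 30 min RT; luminescence.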
# [6] = biological target: Cellular tumor antigen p53 (Homo sapiens) (UniProt P04637); assay: TOX21_p53_BLA_p4_ratio: Tox21 HCT-116 p53 Agonism Beta-lactamase Assay, Ratio, Phase 4 (AID 2283601)
# How it was run: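 HCT-116 p53 beta-lactamase reporter cells (4000/well) preincubated 5 h, then compound (217-fold dilution of DMSO stock) for 16 h at 37C. CCF4-AM substrate added 2 h at room temperature; 460/530 nm emission ratio fitted upward versus DMSO.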
# [7] = biological target: Cellular tumor antigen p53 (Homo sapiens) (UniProt P04637); assay: TOX21_p53_BLA_p5_ratio: Tox21 HCT-116 p53 Agonism Beta-lactamase Assay, Ratio, Phase 5 (AID 2283599)
# How it was run: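 HCT-116 p53-bla cells (4000/well) plated 5 h, dosed with compound (217-fold DMSO dilution) for 16 h at 37 C; CCF4-AM substrate 2 h at room temperature. Activity is the 460/530 nm emission ratio (405 nm excitation), fitted in gain-of-signal direction versus DMSO.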
# [8] = tested on: Thyroperoxidase (TPO), gene 54314; assay: CCTE_Simmons_AUR_rTPO: CCTE's Amplex UltraRed Assay for Thyroperoxidase (TPO) Inhibition, Simmons Lab (AID 2283662);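 for AC50: potency for loss of signal meaning inhibition of peroxidase activity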
# How it was run: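 Cell-free peroxidase activity assay using rat thyroid gland microsomes with excess H2O2 (300 uM) and 25 uM Amplex UltraRed. Compounds tested from 5 nM to 87.5 uM; fluorescence measured after 30 min at 37C, analysed relative to DMSO baseline.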
# [9] = CCTE_Simmons_CellTiterGLO_HEK293T: Viability Assessment in CCTE's Assays for Thyroperoxidase (TPO) Inhibition, Simmons Lab (AID 2283665);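 for AC50: cells exposed to compound for 24 h before readout; actives reduce ATP signal below DMSO vehicle meaning cytotoxicity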
# How it was run: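 HEK293T, 10 000 cells/well, DMEM + 1% FBS; 8-pt titration 5 nM–87.5 uM [final], 0.5% DMSO; 24 hr, 37C, 5% CO2; CellTiter-Glo luminescence; n=3 biological replicates.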
# Chain of Cellular tumor antigen p53 (Homo sapiens) (P04637 whole entry, looked up): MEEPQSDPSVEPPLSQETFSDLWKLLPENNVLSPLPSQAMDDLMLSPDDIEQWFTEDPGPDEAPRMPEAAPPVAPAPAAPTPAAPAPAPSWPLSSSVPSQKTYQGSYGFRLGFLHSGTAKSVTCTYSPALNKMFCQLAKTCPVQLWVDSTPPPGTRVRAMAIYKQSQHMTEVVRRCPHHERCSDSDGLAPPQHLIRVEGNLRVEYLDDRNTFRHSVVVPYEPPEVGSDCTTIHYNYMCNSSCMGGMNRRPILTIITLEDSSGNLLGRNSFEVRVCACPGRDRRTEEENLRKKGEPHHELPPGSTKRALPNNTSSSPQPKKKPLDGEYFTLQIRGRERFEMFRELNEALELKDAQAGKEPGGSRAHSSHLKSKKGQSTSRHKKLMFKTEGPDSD
smiles,measurement,setting,value
O=C1CCCCCN1SSN1CCCCCC1=O,AC50,[1],86.6 µM (active)
same,outcome,[2],inactive
same,outcome,[3],inactive
same,outcome,[4],inactive
same,outcome,[5],inactive
same,outcome,[6],inactive
O=C1CCCCCCCCCCCCCCCO1,outcome,[1],inactive
same,outcome,[2],inactive
same,outcome,[3],inactive
same,outcome,[7],inactive
same,outcome,[5],inactive
same,outcome,[6],inactive
O=C1OC(=O)c2cc(Oc3ccc4c(c3)C(=O)OC4=O)ccc21,outcome,[1],inactive
same,outcome,[2],inactive
same,outcome,[3],inactive
same,outcome,[4],inactive
same,outcome,[5],inactive
same,outcome,[6],inactive
Nc1cccc(C(F)(F)F)c1,outcome,[1],inactive
same,outcome,[2],inactive
same,outcome,[3],inactive
same,outcome,[4],inactive
same,outcome,[6],inactive
O=CN1CCCCC1,outcome,[1],inactive
same,outcome,[2],inactive
same,outcome,[3],inactive
same,outcome,[7],inactive
same,outcome,[5],inactive
same,outcome,[6],inactive
CC(C)(C)C(=O)C=Cc1ccc(Cl)cc1,outcome,[1],inactive
same,outcome,[2],inactive
same,outcome,[3],inactive
same,outcome,[4],inactive
same,outcome,[7],inactive
same,outcome,[6],inactive
O=C(O)CCCCCCCCCC(=O)O,outcome,[1],inactive
same,outcome,[2],inactive
same,outcome,[3],inactive
same,outcome,[7],inactive
same,outcome,[5],inactive
same,outcome,[6],inactive
C=CC(=O)OCCOC(=O)C=C,outcome,[1],inactive
same,outcome,[2],inactive
same,outcome,[3],inactive
same,outcome,[7],inactive
same,outcome,[5],inactive
same,outcome,[6],inactive
CCC(C)OC(=O)c1ccc(O)cc1 (configuration not stated),outcome,[1],inactive
same,outcome,[2],inactive
same,outcome,[3],inactive
same,outcome,[7],inactive
same,outcome,[5],inactive
same,outcome,[6],inactive
O=C(/C=C/C=C/c1ccc2c(c1)OCO2)N1CCCCC1,outcome,[1],inactive
same,outcome,[2],inactive
same,outcome,[4],inactive
same,outcome,[7],inactive
same,outcome,[6],inactive
c1c[nH]cn1,outcome,[1],inactive
same,outcome,[2],inactive
same,outcome,[3],inactive
same,outcome,[7],inactive
same,outcome,[6],inactive
CCCOC(=O)CCCCC(=O)OCCC,outcome,[1],inactive
same,outcome,[2],inactive
same,outcome,[3],inactive
same,outcome,[4],inactive
same,outcome,[5],inactive
same,outcome,[6],inactive
COC(=O)c1ccc2cc(C(=O)OC)ccc2c1,outcome,[1],inactive
same,outcome,[2],inactive
same,outcome,[4],inactive
same,outcome,[7],inactive
same,outcome,[5],inactive
same,outcome,[6],inactive
Cc1c(C)c([N+](=O)[O-])c(C(C)(C)C)c([N+](=O)[O-])c1C,outcome,[1],inactive
same,outcome,[2],inactive
same,outcome,[4],inactive
same,outcome,[7],inactive
CC(C)=CCC[C@H](C)CCO,outcome,[1],inactive
same,outcome,[2],inactive
same,outcome,[3],inactive
same,outcome,[4],inactive
same,outcome,[5],inactive
C=CC(C)(C)C,outcome,[1],inactive
same,outcome,[2],inactive
same,outcome,[3],inactive
same,outcome,[7],inactive
same,outcome,[5],inactive
same,outcome,[6],inactive
C=CCCCCCCCCC(=O)OCCCC,outcome,[1],inactive
same,outcome,[2],inactive
same,outcome,[3],inactive
same,outcome,[7],inactive
same,outcome,[5],inactive
CCCCCCCCCCOS(=O)(=O)O,outcome,[1],inactive
same,outcome,[2],inactive
same,outcome,[4],inactive
same,outcome,[7],inactive
C=C[Si](OC(C)=O)(OC(C)=O)OC(C)=O,outcome,[1],inactive
same,outcome,[2],inactive
same,outcome,[3],inactive
same,outcome,[7],inactive
same,outcome,[5],inactive
same,outcome,[6],inactive
O=S(=O)(O)CC(O)CCl (configuration not stated),outcome,[1],inactive
same,outcome,[2],inactive
same,outcome,[3],inactive
same,outcome,[7],inactive
same,outcome,[6],inactive
O=C1C(N(CO)C(=O)NCO)N(CO)C(=O)N1CO (configuration not stated),outcome,[1],inactive
same,outcome,[2],inactive
same,outcome,[3],inactive
same,outcome,[5],inactive
CC/C=C\CCOC(=O)CCCCC,outcome,[1],inactive
same,outcome,[2],inactive
same,outcome,[3],inactive
same,outcome,[7],inactive
same,outcome,[6],inactive
ON(Cc1ccccc1)Cc1ccccc1,outcome,[1],inactive
same,outcome,[2],inactive
same,outcome,[3],inactive
same,outcome,[5],inactive
NC(=O)c1ccccc1O,outcome,[1],inactive
same,outcome,[2],inactive
same,outcome,[3],inactive
same,outcome,[7],inactive
same,outcome,[5],inactive
same,outcome,[6],inactive
Cc1ccc2c(c1)C(=O)c1ccccc1C2=O,outcome,[1],inactive
same,outcome,[2],inactive
same,outcome,[3],inactive
same,outcome,[7],inactive
same,outcome,[5],inactive
CCC(C)(C)C1CCCCC1OC(C)=O (configuration not stated),outcome,[1],inactive
same,outcome,[2],inactive
same,outcome,[3],inactive
same,outcome,[7],inactive
same,outcome,[5],inactive
same,outcome,[6],inactive
Cc1cccc(OCCOc2cccc(C)c2)c1,outcome,[1],inactive
same,outcome,[2],inactive
same,outcome,[3],inactive
same,outcome,[7],inactive
same,outcome,[6],inactive
CCCCCCCCCCCCCOP(=O)(O)O,outcome,[1],inactive
same,AC50,[2],72.2 µM (active)
same,AC50,[3],86.8 µM (active)
same,outcome,[4],inactive
same,outcome,[6],inactive
same,outcome,[8],inactive
same,AC50,[9],79.1 µM (active)
CCOC(=O)Cc1cccc2ccccc12,outcome,[1],inactive
same,outcome,[2],inactive
same,outcome,[4],inactive
same,outcome,[7],inactive
same,outcome,[6],inactive
O=S(=O)(O)c1ccccc1C=Cc1ccc(-c2ccc(C=Cc3ccccc3S(=O)(=O)O)cc2)cc1,outcome,[1],inactive
same,outcome,[2],inactive
same,outcome,[3],inactive
same,AC50,[7],11.4 µM (active)
same,outcome,[5],inactive
same,AC50,[6],11.4 µM (active)
same,AC50,[8],44.4 µM (active)
same,outcome,[9],inactive
COc1cc(C)ccc1C(C)C,outcome,[1],inactive
same,outcome,[2],inactive
same,outcome,[3],inactive
same,outcome,[7],inactive
same,outcome,[5],inactive
same,outcome,[6],inactive
CC1=Nc2ccc3ccccc3c2C1(C)C,outcome,[1],inactive
same,outcome,[2],inactive
same,outcome,[3],inactive
same,outcome,[7],inactive
same,outcome,[5],inactive
same,outcome,[6],inactive
CCCCCCCCO[C@@H]1O[C@H](CO)[C@@H](O)[C@H](O)[C@H]1O,outcome,[1],inactive
same,outcome,[2],inactive
same,outcome,[3],inactive
same,outcome,[7],inactive
same,outcome,[6],inactive
Cc1cc(C)c(C)c(O)c1,outcome,[1],inactive
same,outcome,[2],inactive
same,outcome,[4],inactive
same,outcome,[7],inactive
same,outcome,[6],inactive
